HT1080NT lethal: kills 2HG-producing HT-1080-NT fibrosarcoma cells; AID 686970; HT-1080-NT fibrosarcoma viability, CellTiter-Glo ATP luminescence, 48 h; Potency, µM (series often up to 46.1 µM), most hits filed as cytotoxic; 1.6% of 360,000 active;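 also: NT is the 2HG producing partner of a matched IDH1 knockdown line; nearly all actives have a fitted effect of over 55% in size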
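HT-1080-NT; 750 cells/well; 5% FBS RPMI; 48 h compound, 37 degrees C; CellTiter-Glo luminescence; curve fitting and curve-class assignment.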
HT1080 IDH1KD tx: toxicity to HT-1080 IDH1 knockdown cells (counter line); Potency, µM (top dose mostly 46.1 µM), usual class: cytotoxic; 2% of 360,000 active; HT-1080 IDH1 knockdown viability, ATP luminescence, 48 h; AID 686971
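In this qHTS, HT-1080 cells depleted of IDH1 are exposed for 48 h at 37 °C to compound titrations. Toxicity is scored from CellTiter-Glo luminescence, with DMSO as full viability and medium alone as none.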
TDP1 cell CPT: growth inhibition of DT40 Tdp1-/-;hTDP1 cells with camptothecin (screen for TDP1 inhibitors). chicken DT40 Tdp1-/-;hTDP1 cells + 20 nM CPT, ATP luminescence, 48 h. 12% of 420,000 active. AID 686979. Potency, µM (top dose mostly 46.2 µM), actives largely listed as inhibitors; also: nearly all actives have a fitted effect of over 55% in size
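Cell growth measured by CellTiter-Glo luminescence after a minimum 48 h, 37 C compound exposure with 20 nM CPT in Tdp1-knockout DT40 cells stably expressing hTDP1, seeded 400/well; qHTS titration format.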
DT40 TDP1 no CPT: qHTS for Inhibitors of human tyrosyl-DNA phosphodiesterase 1 (TDP1): qHTS in cells in absence of CPT | 15% of 420,000 active | Potency, µM (titrated, usually from 46.2 µM), usual class: inhibitors | DT40 Tdp1-/- hTDP1 cells, no CPT, ATP luminescence, 48 h | AID 686978, 2013; also: nearly all actives have a fitted effect of over 55% in size
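Seeded 400 DT40-hTDP1 cells/well (vehicle DMSO, no 20 nM CPT); pinned compounds; ≥48 hr at 37 °C; CellTiter-Glo luminescence as viability measure.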
uPA surface inh: blocks generation of uPA at the cell surface; Potency, µM (highest dose often 38.3 µM), usual class: inhibitors; cell surface uPA generation assay, qHTS; 0.31% of 330,000 active; active = well fitted inhibition curve with a large enough effect; inconclusive = small, poorly fitted or top-dose-only effect; inactive = no such curve, though single readings can be large or run the other way; tested in mouse RAW 264.7 cells; also: nearly all actives have a fitted effect of over 55% in size
IL-1B inflam inh: blocks inflammasome-driven IL-1 beta release; AID 743279; 4.7% of 360,000 active; THP-1 LPS/ATP IL-1B secretion, AlphaLISA, 16 h; stronger effect = lower value; activity change, % at 57.5 µM; in the data active = activity change below about -50%; inconclusive = mostly about -30% to -49%
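Secreted IL-1B measured by AlphaLISA bead assay after 16 h compound exposure of THP-1 cells; compounds (final up to 57.5 uM) added 1 h before LPS (250 ng/mL) and ATP (1.25 mM) stimulation; lower signal means less secretion.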
Hits are given with their value; - = inactive; ? = inconclusive; . = no result shown. The list is not random: actives were taken first. Their share in the collection is about 19%. Unless noted, calls follow the shape of the dose curve; as a rule, active = well fitted curve in the direction sought with a large enough effect; inconclusive = small, poorly fitted or top-dose-only effect, or another doubt; inactive = no such curve, though single readings can be large; an effect the other way counts as inactive or inconclusive.

SMILES | HT1080NT lethal | HT1080 IDH1KD tx | TDP1 cell CPT | DT40 TDP1 no CPT | uPA surface inh | IL-1B inflam inh
CC1(C(=O)NS(=O)(=O)C2CC2)CCCN(C(=O)c2ccc3c(c2)OCO3)C1 (stereo not given) | ? | ? | 7.3µM | 5.8µM | . | -
COc1ccc(C(=O)COC(=O)C(CCSC)NC(=O)COc2ccccc2)cc1 (stereo not given) | - | - | - | - | - | -
CC1(C(=O)Nc2ccc3c(c2)OCCO3)CN(S(C)(=O)=O)CC(=O)N1C1CCCCCC1 (stereo not given) | - | - | - | - | . | -
c1ccc2nc(-c3cc4ccccc4s3)ccc2c1 | . | . | - | - | . | .
COc1ccc(OC)c(S(=O)(=O)N2CCCC(C(=O)NCCN3CCOCC3)C2)c1 (stereo not given) | - | - | - | - | - | -
O=C(Cc1cccs1)Nc1nc2ccccc2s1 | - | - | ? | 14.6µM | - | -
Cc1cccc(NC(=O)Cn2c(=O)n3nc(CCn4nc(C)cc4C)nc3c3ccccc32)c1 | - | - | 18µM | 13µM | . | -
Cc1nn(Cc2ccccc2Cl)c2sc(C(=O)Nc3ccccc3N3CCOCC3)cc12 | - | - | 10µM | ? | - | -
O=C(Cc1ccc([N+](=O)[O-])cc1)N1CCN(c2ccc([N+](=O)[O-])cc2)CC1 | - | - | 18.4µM | 7.31µM | ? | -
Cc1ccc(N(CC(=O)NCCc2ccccc2)S(=O)(=O)c2c(C)noc2C)cc1 | - | - | ? | ? | - | -
COc1ccc(C(=O)c2c(N)c(C(=O)Nc3ccccc3Cl)c3ccccn23)cc1 | . | . | - | - | . | .
Cn1c(CCN2CCCC2)nc2cc(NC(=O)COc3ccc(Cl)cc3)ccc21 | - | - | ? | 16.4µM | . | -
CCN1C(=O)C(O)(c2c[nH]c3ccccc23)c2cc(Br)ccc21 (stereo not given) | . | . | - | ? | . | .
COc1ccc(S(=O)(=O)N2CCCCC2)cc1NC(=O)C1COc2ccccc2O1 (stereo not given) | - | - | 23µM | 23µM | - | -
CCc1nc2ccc(C(=O)Nc3cc(-c4ccccc4)ccc3OC)cn2c1N(CCN(C)C)CC1CC1 | ? | 18.4µM | 20.6µM | 14.6µM | . | ?
Cc1cc2nc3ccc(=[N+](C)C)cc-3sc2cc1N | 8.2µM | 4.11µM | 1.16µM | 0.411µM | ? | -
Cc1ccccc1Cn1c2ccccc2c2cnn(CC(=O)NC3CCCCCC3)c(=O)c21 | . | . | 11.6µM | 10.3µM | . | .
CCCCCCOC(=O)C[N+](C)(C)CCOC1CC2CCC1(C)C2(C)C (stereo not given) | - | - | ? | ? | . | -
NC(c1csc(Nc2ccc(C(F)(F)F)cn2)n1)C1CCCCC1 (stereo not given) | ? | 18µM | 23µM | 21µM | . | -66
O=C(NCC(=O)N1CCC(Cc2ccccc2)CC1)c1ccc(Cl)cc1 | - | - | 16µM | ? | - | -52
COC(=O)C1=CN(c2ccc(Oc3ccccc3)cc2)C(N)=C(C#N)C1c1cccc(F)c1 (stereo not given) | - | - | ? | 8.2µM | . | -
c1ccc(CN2c3ccccc3-c3nc4ccccc4n3C2c2ccccn2)cc1 (stereo not given) | - | - | - | - | - | -
CCc1ccc(Nc2nc(C)cc(C)c2C(N)=O)cc1 | - | - | ? | 6.51µM | - | -
O=C(C1=C[C@@H](c2ccc(Br)cc2)C[C@@H](OCCCCO)O1)N1CCN(Cc2ccccc2)CC1 | - | - | 6.51µM | 5.8µM | ? | -
Cc1c(C(=O)N/N=C/c2ccccc2)[nH]c2ccc(Cl)cc12 | 18.4µM | 14.6µM | 9.2µM | 6.51µM | 2.82µM | -
SMILES | HT1080NT lethal | HT1080 IDH1KD tx | TDP1 cell CPT | DT40 TDP1 no CPT | uPA surface inh | IL-1B inflam inh
Cc1ccc(N(Cc2cccs2)C(=O)c2ccc(OC(C)C)cc2)cc1 | . | . | 21µM | ? | . | .
Cc1ccccc1C(=O)N(Cc1ccc(N(C)C)cc1)Cc1ccco1 | . | . | ? | 18µM | . | .
Cc1cc(-c2csc3nc[nH]c(=S)c23)cc(C)c1C | 16µM | 15µM | 5.8µM | 5.2µM | - | -
Cc1cc(Cl)ccc1OCC(=O)NCC(c1cccs1)N1CCOCC1 (stereo not given) | - | - | ? | 16µM | - | ?
COc1cccc(NC(=O)CSc2nc3ccccc3nc2N2CCOCC2)c1 | - | - | ? | ? | - | ?
C=C(C)c1ccc(C(C)(C)NC(=O)N(Cc2ccccc2)Cc2ccco2)cc1 | - | ? | 18µM | 16µM | - | -
CCc1ccc(-n2nc(CO)c(C(=O)NC(C)c3ccc(Cl)cc3)n2)cc1 (stereo not given) | . | . | - | - | . | .
O=c1cnc2cncnc2n1Cc1ccccc1Cl | . | . | 2.3µM | 1.3µM | . | .
Cc1nn(-c2ccccc2)c(N2CCCC2)c1/C=N/NC(=O)c1cccc(S(=O)(=O)Nc2ccc(Cl)cc2)c1 | - | - | ? | ? | - | -
FC(F)Sc1ccc(NC(=S)NCc2ccccc2)cc1 | ? | 21µM | 26µM | ? | - | -92
COc1ccc(C(=O)Nc2ccc3nc(N4CCC(C)CC4)cc(C)c3c2)cc1 | . | . | 23.1µM | 16.4µM | . | .
O=C(c1c(F)cccc1F)N1CCCC(c2nc(-c3ccc(F)cc3)no2)C1 (stereo not given) | - | - | 23µM | 16µM | - | -
O=C(NC(=S)N1CCN(Cc2ccc3c(c2)OCO3)CC1)c1ccc(Cl)cc1 | - | - | ? | 20.6µM | - | -
COCC(=O)Oc1c(Sc2ccc(C)cc2)c(C)nn1C(C)(C)C | . | . | - | - | . | .
CC(C)Oc1ccc(C2c3c(oc4ccccc4c3=O)C(=O)N2CCCN2CCOCC2)cc1 (stereo not given) | - | - | 25.9µM | ? | - | -
CNS(=O)(=O)c1cccc(C(=O)OCc2cc(=O)oc3c(C)c(O)ccc23)c1 | ? | - | ? | 18.4µM | - | -
CCOc1c(Cl)cc(CNCC(C)C)cc1OC | - | - | - | - | . | -
CCc1ccc(S(=O)(=O)Nc2cc3c(cc2N2CCOCC2)n(C)c(=O)c(=O)n3C)cc1 | - | - | ? | ? | ? | -
Cc1ccc(NS(=O)(=O)c2ccc(-n3cccn3)cc2)cc1C | - | - | ? | ? | - | -
O=C(NC1CC(=O)N(c2ccc(F)cc2)C1)c1cc2ccccc2o1 (stereo not given) | . | . | - | - | . | .
CC[C@H](C)[C@@H]1OC(=O)[C@@H](C)[C@@H](CC)NC(=O)[C@H](C)N(C)C(=O)C(C)(C)C(=O)C(C)NC(=O)[C@H](Cc2ccccc2)N(C)C(=O)[C@H](C(C)C)N(C)C(=O)CNC(=O)[C@H](CC(C)C)N(C)C(=O)CNC1=O (stereo not given in full) | 1.3µM | 0.92µM | 0.13µM | 0.18µM | . | -
COc1ccc(NC(=O)CN2C(=O)COc3ccc(S(=O)(=O)Nc4ccccc4)cc32)cc1OC | . | . | - | - | . | .
CCOC(=O)C(Cc1cc(N)c(Oc2ccc(OC)cc2)c(N)c1)NC(C)=O (stereo not given) | ? | - | - | - | - | -
COC(=O)[C@]12CCCCC=C1N(Cc1ccc(Cl)cc1Cl)C(=O)[C@H](CC(=O)N1CCN(C(=O)C3CC3)CC1)C2 | ? | - | ? | ? | . | -
Cc1c(C(=O)OCC(=O)N(C)CC(=O)Nc2ccc(F)cc2)oc2ccccc12 | - | - | - | - | ? | -

High-throughput results: PubChem, National Center for Advancing Translational Sciences (NCATS)
